Compound activity from PubChem.
Sampled rows, rich in hits. Any-hit rate of the full collection: about 13%.
HCMV antiviral: qHTS Assay for inhibitors of the human cytomegalovirus (HCMV) | activity change, negative = inhibition, % at 57.5 µM | 410,000 compounds, 4.5% hits | HFF cells, HCMV-luciferase reporter, 72 h; stronger effect = lower value; in the data active = activity change below about -60%; inconclusive = no clear call, values can overlap the other calls; inactive = above about -39%
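Inhibition of viral replication was scored as loss of reporter luminescence in HFFs infected with HCMV-luciferase (MOI 1 PFU/cell) for 72 h; compounds tested at 2 doses, normalized to buffer and Salinomycin controls.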
HCV inhibitor: qHTS Assay for Inhibitors of Hepatitis C Virus (HCV). 340,000 compounds, 3.4% hits. Potency, µM (highest dose often 41.8 µM), inactives show top-dose activity change, negative = inhibition, usual class: inhibitors. Huh7.5.1 HCVcc-Cre infection, luciferase reporter, 44 h; also: potency is read from the fitted curve at half-maximal effect
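A cell-based infection assay in which seeded cells (1,000 per well) receive test compound after 4 h, are inoculated with HCVcc-Cre at approximately 0.5 moi, and are incubated 44 h before luminescence detection.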
Pf growth 48h: Primary qHTS for delayed death inhibitors of the malarial parasite plastid, 48 hour incubation | P. falciparum luciferase growth in erythrocytes, 48 h | Potency, µM (top dose mostly 28.7 µM), for the others: top-dose activity change, negative = inhibition, most hits filed as inhibitors | 310,000 compounds, 5.9% hits; also: potency is read from the fitted curve at half-maximal effect
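Growth was read as firefly luciferase luminescence after a 48 h, 37 C, 5% CO2 exposure of compounds to reporter-bearing P. falciparum cultures (0.1% parasitemia, 2% hematocrit final) in Albumax-supplemented RPMI 1640.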
Pf growth 96h: Primary qHTS for delayed death inhibitors of the malarial parasite plastid, 96 hour incubation; P. falciparum luciferase reporter growth, 96 h; Potency, µM (series often up to 28.7 µM), for inactives: at the highest dose activity change, negative = inhibition, hits mostly inhibitors; 320,000 compounds, 6.9% hits; AID 504834, 2011; also: potency is read from the fitted curve at half-maximal effect
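Plates of compound plus infected erythrocytes (2% hematocrit, 0.05% parasitemia final) incubate 96 hours, 37 C, 5% CO2. Detection reagent added; reduced luminescence from the parasites' luciferase reporter flags inhibition.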
The depositor's hits bear a star; ? = inconclusive; . = no result shown. Unless noted, calls follow the shape of the dose curve; as a rule, active = well fitted inhibition curve with a large enough effect; inconclusive = small, poorly fitted or top-dose-only effect, or another doubt; inactive = no such curve, though single readings can be large or run the other way. % is scaled to controls: 0 for no effect and ±100 for the full control effect.

SMILES	HCMV antiviral	HCV inhibitor	Pf growth 48h	Pf growth 96h
N=c1c(C(=O)NCCN2CCOCC2)cc2c(=O)n3ccccc3nc2n1CCCN1CCOCC1	55	9%	?	39%
Cn1c(=S)[nH]c2c(c1=O)C(C)(C)Cc1ccccc1-2	-12	-2%	48%	3.3µM*
CCCCOC(=O)Nc1cc(C(=O)OC)ccc1C(=O)OC	.	?	10µM*	?
CCCC(c1nnnn1CS(=O)(=O)c1ccc(C)cc1)N1CCN(c2ccccc2)CC1 (configuration not stated)	37	?	12µM*	0%
CCOc1ccc(NC(=O)C2CCCN(c3c(CC)c(C)nc4ncnn34)C2)cc1 (configuration not stated)	31	13µM*	?	92%
CCN(CC)CCNC(=O)c1ccc(NC(=O)c2ccc(COc3ccccc3)cc2)cc1	?	11µM*	30%	?
O=C(OC1CC2CC1[C@H]1CCCCN1C2=O)N1CCCCC1 (some centres not stated)	32	.	.	.
COc1cc(/C=N/n2c(-c3ccccc3)n[nH]c2=S)cc(OC)c1OC	28	6%	-1%	39%
CCOC(=O)c1cnc2c(C(F)(F)F)cccc2c1Nc1cccc(C(=O)OC)c1	-18	.	.	.
O=C(NCC1CCCO1)C(c1cccs1)N(Cc1ccccc1Cl)C(=O)c1ccc(-c2ccccc2)[nH]1 (configuration not stated)	8	?	5.2µM*	19%
Cc1ccc(N(CC(=O)N2CCN(c3cc(C)ccc3C)CC2)S(=O)(=O)c2c(C)nn(C)c2C)cc1	-72*	.	.	.
COc1ccc(OC)c(NC(=O)c2cccc(C)c2[N+](=O)[O-])c1	?	?	9%	1.7µM*
Cc1cccc(N2CCN(c3nc4ccc(C(=O)c5ccccc5)cc4n4cnnc34)CC2C)c1 (configuration not stated)	0	.	.	.
Cc1cc(Cn2ccnc2)c(C)cc1Cn1ccnc1	35	22%	13µM*	?
CC1CCCC(C)N1CCCNC(=O)c1cc2c(s1)-c1ccccc1OC2 (configuration not stated)	-33	?	?	13%
COCC(C)NC(=O)c1cc2c(=O)n3cccc(C)c3nc2s1 (configuration not stated)	1	.	.	.
Cc1cccc(NC(=O)CCNS(=O)(=O)c2ccc(Cl)cc2)c1	-30	13%	27%	2%
CCc1ccc(S(=O)(=O)c2nnn3c2nc(NCc2ccccc2)c2cc(Cl)ccc23)cc1	-1	.	.	.
Cc1cc(N2CCN(c3ccccc3)CC2)n2c(n1)nc1ccccc12	?	2%	5.9µM*	?
CC1(C)NC(=O)N(CCCCOc2ccc3ccccc3c2Cl)C1=O	60	?	.	?
c1ccc(-c2noc(-c3ccc4ccccc4c3)n2)nc1	.	?	-95%	.
CC(C)(C)OC(=O)NCCc1nc(NC(=O)OCc2ccccc2)sc1C(=O)O	11	.	.	.
CCN(Cc1ccccc1)C(=O)Cn1c(=O)n(-c2ccccc2)c(=O)c2c1c1cc(C)ccc1n2C	-16	.	.	.
CC1(C)Cc2c(sc(NC(=O)c3ccc(C(=O)c4ccccc4)cc3)c2C(N)=O)C(C)(C)N1	-100*	?	?	?
COc1ccc(Cl)cc1S(=O)(=O)N1CCN(c2ccc(F)cc2)CC1	13	-3%	-14%	?
Cc1csc(NC(=O)c2cc3c(s2)-c2ccccc2OC3)n1	18	11µM*	?	134%
O=C(NCCCCc1ccccc1)c1nn(-c2ccccc2)nc1CO	-8	.	.	.
COc1ccc2sc(-c3ccccc3OC)c(C#Cc3cncn3C)c2c1	-30	?	.	.
COc1ccc(CC(=O)Nc2ccc(C)c(S(=O)(=O)N3CCCCCC3)c2)cc1	0	?	?	8%
CCCCN(Cc1nc2ccccc2c(=O)[nH]1)C(=O)COc1ccc(F)cc1Cl	14	7%	2.6µM*	3.7µM*
